PubChem BioAssay (NCI)
Compounds without any hit were thinned out: in the full panel of roughly 79,000, 15% have a hit. Calls of active or inactive are those of the source. No stated cut-off is given here; in the data, active means growth inhibition above about 70%; inactive means the rest.

Experiments:
[1] = NCI Yeast Anticancer Drug Screen. Data for the wt1 strain (AID 149);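 further: 0% = growth of vehicle-treated wt1 cultures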; details: S. cerevisiae wt1 strain (SPY 50644) growth inhibition, active compounds read high
In short: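 The wt1 strain was treated with compounds, and growth was compared with vehicle-treated cultures to give inhibition.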

[2] = NCI Yeast Anticancer Drug Screen. Data for the rad50EPP+ strain (AID 151);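 further: 0% = growth of vehicle-treated control cultures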; details: S. cerevisiae rad50 mutant strain, active compounds read high
In short: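 Read-out is yeast growth inhibition relative to vehicle; cells used were the rad50EPP+ strain.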

[3] = NCI Yeast Anticancer Drug Screen. Data for the mgt1 strain (AID 153); details: S. cerevisiae mgt1 mutant growth inhibition, active compounds read high
In short: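 Measured: inhibition of mgt1 yeast growth by compound, normalized to vehicle-treated cultures.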

[4] = NCI Yeast Anticancer Drug Screen. Data for the rad50 strain (AID 155);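 further: 0% = growth of vehicle-only cultures of the same strain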; details: S. cerevisiae rad50 strain growth inhibition, active compounds read high
In short: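 Cells are treated with compound, grown, and their growth is then scored against vehicle-only cultures of the same repair-deficient yeast strain.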

[5] = NCI Yeast Anticancer Drug Screen. Data for the mec2-1 strain (AID 157); details: S. cerevisiae mec2-1 strain, active compounds read high
In short: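 Using mec2-1 yeast: add compound, measure growth, express inhibition versus vehicle-treated cultures.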

[6] = NCI Yeast Anticancer Drug Screen. Data for the rad14 strain (AID 159);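 further: 0% = growth of vehicle-treated control cultures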; details: S. cerevisiae rad14 strain growth inhibition, active compounds read high
In short: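 Readout: yeast growth inhibition, referenced to vehicle-only cultures. Strain bears a defined alteration in DNA damage repair.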

[7] = NCI Yeast Anticancer Drug Screen. Data for the sgs1 mgt1 strain (AID 161);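 further: 0% = growth of cultures given vehicle only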; details: S. cerevisiae sgs1 mgt1 strain, active compounds read high
In short: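 Growth of a repair-deficient yeast mutant was monitored after compound treatment and expressed as inhibition relative to vehicle-treated cultures.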

[8] = NCI Yeast Anticancer Drug Screen. Data for the CLN2oe strain (AID 163);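 further: 0% = growth of vehicle-only control cultures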; details: S. cerevisiae CLN2oe strain, active compounds read high
In short: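 Whole-cell yeast growth assay. A strain engineered for altered cell-cycle control received compound, and inhibition relative to vehicle-treated cultures was recorded.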

[9] = NCI Yeast Anticancer Drug Screen. Data for the cln2 rad14 strain (AID 165);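 further: 0% = growth equal to vehicle treated cultures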; details: S. cerevisiae cln2 rad14 strain, active compounds read high
In short: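 Yeast strain cln2 rad14, bearing defects in cell cycle control and DNA repair, serves as the test system; values reflect growth inhibition compared with vehicle.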

[10] = NCI Yeast Anticancer Drug Screen. Data for the bub3 strain (AID 167); details: S. cerevisiae bub3 mutant strain, active compounds read high
In short: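 Part of a panel of yeast mutants defective in DNA damage repair or cell cycle regulation. Each strain is grown with compound, and inhibition is calculated relative to solvent-treated cultures.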

[11] = NCI Yeast Anticancer Drug Screen. Data for the mlh1 strain (AID 171);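 further: 0% = growth of vehicle-treated control cultures of the same strain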; details: S. cerevisiae mlh1 strain growth inhibition, active compounds read high
In short: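 A yeast strain with a defined genetic lesion serves as the test organism. Cultures receive compound or vehicle, and growth is measured.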

[12] = NCI Yeast Anticancer Drug Screen. Data for the sgs1 strain (AID 173);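 further: 0% = growth of vehicle-only control cultures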; details: S. cerevisiae sgs1 mutant, active compounds read high
In short: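 A genetically defined yeast mutant is incubated with the test compound, and its growth is compared to that of the same strain given vehicle.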

[13] = NCI Yeast Anticancer Drug Screen. Data for the mlh1 rad18 strain (AID 175); details: S. cerevisiae mlh1 rad18 strain growth inhibition, active compounds read high
In short: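 Steps: expose repair-defective yeast to compound; measure growth; express inhibition against vehicle-treated controls.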

[14] = NCI Yeast Anticancer Drug Screen. Data for the rad18 strain (AID 177); details: S. cerevisiae rad18 mutant growth inhibition, active compounds read high
In short: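 Measured value is growth inhibition of a yeast strain bearing a DNA repair alteration, referenced to vehicle-treated cells.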

[15] = NCI Yeast Anticancer Drug Screen. Data for the wt2 strain (AID 169);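 further: 0% = growth of vehicle-treated yeast cultures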; details: S. cerevisiae wt2 strain growth inhibition, active compounds read high
In short: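 Treated yeast vs. vehicle-treated yeast: growth inhibition determined.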

[16] = at 5.0 µM (retest, dose inferred, filed as 0.5)
[17] = at 50.0 µM (retest, dose inferred, filed as 5.0)

Measured: growth inhibition

CC(C)OC(CCC#N)c1ccc(Cl)cc1 (stereo unspecified)
active: [4]; [17] 99% | [5]; [17] 99% | [13]; [17] 100%
inactive: [1]; at 1.2 µM -35% | [1]; at 3.7 µM -28% | [1]; at 11.0 µM -24% | [1]; at 33.0 µM -13% | [1]; at 100.0 µM 4% | [2]; at 1.2 µM -6% | [2]; at 3.7 µM 1% | [2]; at 11.0 µM 2% | [2]; at 33.0 µM 5% | [2]; at 100.0 µM 20% | [3]; at 1.2 µM -46% | [3]; at 3.7 µM -44% | [3]; at 11.0 µM -41% | [3]; at 33.0 µM -17% | [3]; at 100.0 µM 7% | [4]; at 1.2 µM -22% | [4]; at 3.7 µM -25% | [4]; [16] 62% | [4]; at 11.0 µM -26% | [4]; at 33.0 µM -6% | [4]; at 50.0 µM 3.4% | [4]; at 100.0 µM 24% | [5]; at 1.2 µM -29% | [5]; at 3.7 µM -28% | [5]; [16] 55% | [5]; at 11.0 µM -18% | [5]; at 33.0 µM -2% | [5]; at 50.0 µM 7.95% | [5]; at 100.0 µM 7% | [6]; at 1.2 µM -22% | [6]; at 3.7 µM -26% | [6]; at 11.0 µM -12% | [6]; at 33.0 µM -6% | [6]; at 100.0 µM 1% | [7]; [16] 2% | [7]; [17] -4% | [7]; at 50.0 µM 56% | [8]; at 1.2 µM 11% | [8]; at 3.7 µM -6% | [8]; at 11.0 µM 14% | [8]; at 33.0 µM 15% | [8]; at 100.0 µM 11% | [9]; [16] 48% | [9]; [17] 46% | [9]; at 50.0 µM 6.8% | [10]; at 1.2 µM -18% | [10]; at 3.7 µM -12% | [10]; [16] 44% | [10]; at 11.0 µM -19% | [10]; at 33.0 µM 5% | [10]; [17] 45% | [10]; at 50.0 µM -1.8% | [10]; at 100.0 µM 4% | [11]; at 1.2 µM -23% | [11]; at 3.7 µM -15% | [11]; at 11.0 µM -16% | [11]; at 33.0 µM 6% | [11]; at 100.0 µM 11% | [12]; at 1.2 µM -20% | [12]; at 3.7 µM -11% | [12]; at 11.0 µM -8% | [12]; at 33.0 µM 17% | [12]; at 100.0 µM 40% | [13]; [16] 42% | [13]; at 50.0 µM 19.9% | [14]; at 1.2 µM -29% | [14]; at 3.7 µM -32% | [14]; at 11.0 µM -24% | [14]; at 33.0 µM -16% | [14]; at 100.0 µM 0%

O=C1OC(c2ccc(Cl)cc2)Sc2ccccc21 (stereo unspecified)
inactive: [1]; at 1.2 µM 1% | [1]; at 3.7 µM 6% | [1]; at 11.0 µM 17% | [2]; at 1.2 µM 11% | [2]; at 3.7 µM 28% | [2]; at 11.0 µM 45% | [2]; at 33.0 µM 61% | [2]; at 100.0 µM 58% | [3]; at 1.2 µM 6% | [3]; at 3.7 µM 8% | [3]; at 11.0 µM 17% | [4]; at 1.2 µM 7% | [4]; at 3.7 µM 13% | [4]; [16] 5% | [4]; at 11.0 µM 62% | [5]; at 1.2 µM 9% | [5]; at 3.7 µM 17% | [5]; [16] -7% | [5]; at 11.0 µM 33% | [5]; [17] 35% | [6]; at 1.2 µM 7% | [6]; at 3.7 µM 11% | [6]; at 11.0 µM 25% | [7]; [16] 4% | [7]; [17] 52% | [9]; [16] -61% | [9]; [17] -14% | [9]; at 50.0 µM -26.9% | [10]; at 1.2 µM 11% | [10]; at 3.7 µM 15% | [10]; [16] 7% | [10]; at 11.0 µM 29% | [10]; [17] 46% | [15]; at 1.2 µM 6% | [15]; at 3.7 µM 6% | [15]; at 11.0 µM 31% | [11]; at 1.2 µM 6% | [11]; at 3.7 µM 12% | [11]; at 11.0 µM 27% | [12]; at 1.2 µM 2% | [12]; at 3.7 µM 11% | [12]; at 11.0 µM 37% | [13]; [16] 16% | [14]; at 1.2 µM 6% | [14]; at 3.7 µM 15% | [14]; at 11.0 µM 68%
active: [1]; at 33.0 µM 88% | [1]; at 100.0 µM 98% | [3]; at 33.0 µM 97% | [3]; at 100.0 µM 94% | [4]; at 33.0 µM 95% | [4]; [17] 88% | [4]; at 50.0 µM 83.8% | [4]; at 100.0 µM 92% | [5]; at 33.0 µM 96% | [5]; at 50.0 µM 86.5% | [5]; at 100.0 µM 98% | [6]; at 33.0 µM 98% | [6]; at 100.0 µM 98% | [7]; at 50.0 µM 85% | [10]; at 33.0 µM 96% | [10]; at 50.0 µM 93.9% | [10]; at 100.0 µM 97% | [15]; at 33.0 µM 84% | [15]; at 100.0 µM 98% | [11]; at 33.0 µM 97% | [11]; at 100.0 µM 98% | [12]; at 33.0 µM 96% | [12]; at 100.0 µM 97% | [13]; [17] 86% | [13]; at 50.0 µM 95% | [14]; at 33.0 µM 96% | [14]; at 100.0 µM 94%

Cc1c(N=Nc2ccc(Cl)cc2)c(C)n(C2OC(CO)C(O)C(O)C2O)c(=S)c1C#N (stereo unspecified)
inactive: [1]; at 1.2 µM 1% | [1]; at 3.7 µM 2% | [1]; at 11.0 µM 3% | [1]; at 33.0 µM 9% | [1]; at 100.0 µM 24% | [2]; at 1.2 µM 5% | [2]; at 3.7 µM 19% | [2]; at 11.0 µM 40% | [2]; at 33.0 µM 66% | [3]; at 1.2 µM -1% | [3]; at 3.7 µM 1% | [3]; at 11.0 µM 12% | [3]; at 33.0 µM 66% | [4]; at 1.2 µM -3% | [4]; at 3.7 µM -9% | [4]; [16] -11% | [4]; at 11.0 µM -2% | [4]; at 33.0 µM 35% | [4]; [17] 52% | [4]; at 50.0 µM 60.4% | [4]; at 100.0 µM 66% | [5]; at 1.2 µM 2% | [5]; at 3.7 µM 3% | [5]; [16] -5% | [5]; at 11.0 µM 6% | [5]; at 33.0 µM 21% | [5]; [17] 40% | [5]; at 50.0 µM 60.2% | [5]; at 100.0 µM 28% | [6]; at 1.2 µM -2% | [6]; at 3.7 µM -3% | [6]; at 11.0 µM 6% | [6]; at 33.0 µM 28% | [8]; at 1.2 µM -2% | [8]; at 3.7 µM -2% | [8]; at 11.0 µM 1% | [8]; at 33.0 µM 15% | [8]; at 100.0 µM 54% | [9]; [16] 44% | [9]; [17] 52% | [9]; at 50.0 µM 59.5% | [10]; at 1.2 µM 0% | [10]; at 3.7 µM 2% | [10]; [16] 1% | [10]; at 11.0 µM 9% | [10]; at 33.0 µM 23% | [10]; [17] -3% | [10]; at 100.0 µM 45% | [15]; at 1.2 µM -2% | [15]; at 3.7 µM -3% | [15]; at 11.0 µM 1% | [15]; at 33.0 µM 37% | [11]; at 1.2 µM 2% | [11]; at 3.7 µM 1% | [11]; at 11.0 µM 8% | [11]; at 33.0 µM 45% | [12]; at 1.2 µM 1% | [12]; at 3.7 µM 5% | [12]; at 11.0 µM 12% | [12]; at 33.0 µM 55% | [13]; [16] -19% | [13]; [17] 53% | [14]; at 1.2 µM -1% | [14]; at 3.7 µM 8% | [14]; at 11.0 µM 18% | [14]; at 33.0 µM 59%
active: [2]; at 100.0 µM 81% | [3]; at 100.0 µM 91% | [6]; at 100.0 µM 71% | [10]; at 50.0 µM 75.5% | [15]; at 100.0 µM 90% | [11]; at 100.0 µM 90% | [12]; at 100.0 µM 82% | [13]; at 50.0 µM 83.9% | [14]; at 100.0 µM 83%
